# According to PubChem BioAssay AID651812 (National Center for Advancing Translational Sciences (NCATS), 2012):
# Out of some 2,100 compounds screened, about 650 (31%) were called active. Roughly 16% stayed inconclusive and do not appear here. The call rests on the fitted dose curve; in most records, active means well fitted inhibition curve with a large enough effect; inconclusive means small, poorly fitted or top-dose-only effect; inactive means flat fitted curve, though single readings scatter. The list shows a part of the results.
# Experiment: qHTS for inhibitors of Vif-A3G interactions: Cherry picks; further: nearly all actives have a fitted effect of over 80% in size; on activity, negative = fluorescence increase: % of control where 0% means no effect
# Details: HeLa A3G-eYFP + Vif (tagged APOBEC3G with the HIV-1 protein that degrades it), 24 h; Potency: eYFP fluorescence increase; series mostly up to 36.9 µM; activity, negative = fluorescence increase: at the top concentration
# Text: The recent discovery and characterization of host restriction factors, which provide a potent defense to invading retroviruses, has provided new targets for antiviral drug development. APOBEC3G (A3G) and APOBEC3F (A3F) are potent cytidine deaminases that block HIV-1 replication; HIV-1 expresses the Vif protein, which counteracts A3G and A3F by binding to them and inducing their proteasomal degradation. The Vif-A3G and Vif-A3F interactions provide two potential targets for development of small molecules which can interfere with the ability of Vif to degrade A3G or A3F. […] To identify inhibitors that can interfere with Vif mediated degradation of A3G and A3F, we have developed Hela cell lines that stably express A3G or A3F tagged with eYFP at the C-terminal end (A3G-eYFP or A3F-eYFP, respectively) and Vif. In the absence of an inhibitor, Vif induces degradation of A3G-eYFP and A3F-eYFP, and the cells are not fluorescent. In the presence of an inhibitor, it is expected that Vif will be unable to degrade A3G-eYFP and/or A3F-eYFP, resulting in an increase in yellow fluorescence. In this assay, Vif A3G was screened against the cherry picks ordered from the MLSMR. NIH Chemical Genomics Center [NCGC] NIH Molecular Libraries Probe Centers Network [MLPCN] MLPCN Grant: MH093245 Assay Submitter (PI): Vinay Pathak, National Cancer Institute
# A3G-Vif cells were harvested from T225 flask and resuspended in phenol free OPTI-MEM medium with 5% FBS. Then 5 uL of 140,000 cells/mL resuspended cells was dispensed into each well of low base Aurora COC 1,536-well plates (black walled, clear bottom) using a Multidrop Combi dispenser. After overnight culture at 37 deg C with 5% CO2, a total of 23 nL of compounds at 5 selected concentrations from the NPC or positive control (2 mM stock of MG132) in DMSO was transferred to each well of the assay plate using a pintool (Kalypsys, San Diego, CA), and the plates were further incubated at 37 deg C with 5% CO2 for 24 hours. After that, the plates were measured on Acumen Explorer (TTP Lab Tech). The fluorescence was detected by 488 nm/Ex and […].
# Potency means the concentration at half of the fitted maximal effect.
Structure (SMILES),"activity, negative = fluorescence increase",Potency
O=C(Nc1cc(F)cc(F)c1)c1ccc(NCCc2ccccc2)c([N+](=O)[O-])c1,,14.6 µM (active)
Cc1cc([N+](=O)[O-])ccc1-c1ccc(/C=N/NC(=O)c2ccc(Br)o2)o1,,16.4 µM (active)
COc1ccc(NC(=O)CSc2nc3c(oc4ccccc43)c(=O)n2Cc2ccco2)cc1Cl,,14.6 µM (active)
Cc1ccccc1OCCc1c(C)[nH]c(=S)[nH]c1=O,-13.9% (inactive),
Cc1nnc(SCC(=O)NCc2ccccc2F)c2nn(-c3ccc(Cl)cc3)c(C)c12,-23.7% [at 46.1 µM] (inactive),
CC1(C(=O)NCc2ccco2)Cc2c(-c3ccc(C(N)=O)cc3)ccnc2O1 (stereo not drawn),-4.41% (inactive),
O=C(C[n+]1cccc2cc(Cl)ccc21)c1ccc(I)cc1,,20.6 µM (active)
O=C(NCCN1C(=O)S/C(=C\c2ccc(OC(F)F)cc2)C1=O)c1cnccn1,-7.81% (inactive),
CC1=NN(c2ccccc2)C(=O)/C1=C/C=C/c1ccccc1,-7.4% (inactive),
COc1c(-c2ccc(O)c(O)c2)oc2cc(O)cc(O)c2c1=O,-10.1% (inactive),
O=C(CN1C(=O)S/C(=C\c2cc(Cl)c(O)c(Cl)c2)C1=O)Nc1ccccc1,,20.6 µM (active)
NC(=O)c1ccc(Cn2c(C(=O)c3cc(Cl)c(N)c(Cl)c3)c3ccccc3[n+]2[O-])cc1,-3.16% (inactive),
N#CC(=Cc1ccccn1)c1nc(-c2ccc(Cl)cc2)cs1,,6.27 µM (active)
COc1ccc(-c2nnc(SCC(=O)NCc3ccccc3)nc2-c2ccc(OC)c(OC)c2)cc1OC,-10.7% [at 46.1 µM] (inactive),
O=C(Oc1ccc(Cl)c2cccnc12)c1ccco1,1.78% (inactive),
CCN(CC)c1nc2cc(OC)ccc2cc1C#N,6.08% [at 46.1 µM] (inactive),
COc1ccccc1CCC(=O)Nc1ccc2c(c1)c(=O)n(C)n2-c1cccs1,-14.5% (inactive),
CCNc1ccc(Br)cc(C(=O)/C=C/c2ccc3c(c2)OCO3)c1=O,,18.4 µM (active)
COc1ccccc1-c1cc(C(=O)NN)[nH]n1,2.82% (inactive),
Cc1ccc(NC(=S)N=Nc2c(O)n(C)c3ccc(S(=O)(=O)N4CCOCC4)cc23)cc1,3.95% [at 46.1 µM] (inactive),
CCN(CC)c1ccc2cc(C(N)=O)c(=N)oc2c1,,23.1 µM (active)
COc1ccc(/C=N/NC(=O)c2cccnc2)cc1CSc1ccccn1,2.26% (inactive),
O=C(N/N=C/C=C/c1ccco1)c1ccncc1,7.78% [at 46.1 µM] (inactive),
O=c1[nH]c2ccccc2n2c(=S)[nH]nc12,-16.4% [at 46.1 µM] (inactive),
O=C(NC(=S)Nc1ccc(N2CCCCC2)c(Cl)c1)c1ccc2c(c1)OCCO2,-0.693% [at 46.1 µM] (inactive),

Structure (SMILES),"activity, negative = fluorescence increase",Potency
Cc1ccc(/C=N/NC(=O)c2cc(C)oc2C)cc1,-5.86% (inactive),
CCCn1nc(C(=O)N2CC(=O)Nc3ccccc32)c2ccccc2c1=O,-5.96% (inactive),
N#CC1=C(N)Oc2cc(N)ccc2C1c1cccc(Br)c1 (stereo not drawn),-12.2% (inactive),
N#Cc1c(NC(=O)/C=C/C(=O)O)sc2c1CCN(Cc1ccccc1)C2,-27.1% [at 46.1 µM] (inactive),
CCCSc1ncc(Cl)c(C(=O)Nc2sc3c(c2C(N)=O)CCCC3)n1,,11.6 µM (active)
COCCCNc1nc2ccccc2nc1NS(=O)(=O)c1ccccc1,10.7% [at 46.1 µM] (inactive),
C/C(CC(=O)NCc1ccco1)=N\NC(=O)COc1ccc(Cl)cc1Cl,-8.79% (inactive),
CC1=C(C(=O)Nc2cccc(F)c2)C(c2ccsc2)C2=C(CC(C)(C)CC2=O)N1 (stereo not drawn),-10.6% (inactive),
CCS(=O)(=O)Nc1cccc(C2=NN(C(=O)c3ccco3)C(c3ccco3)C2)c1 (stereo not drawn),-1.87% (inactive),
COc1ccc(/C=N/n2cc(-c3ccccc3)nc2N)cc1,-2.95% (inactive),
COc1cccc(C(=O)c2sc3nc(-c4ccccc4)cc(C(F)(F)F)c3c2N)c1,,1.64 µM (active)
O=C(N/N=C/c1cccs1)c1n[nH]c2c1CCC2,0.292% (inactive),
COc1cccc(N2CC(O)=C(c3nc4ccccc4s3)C2=N)c1,-13.4% (inactive),
COc1ccc(-c2ccnc(-c3ccc(O)cc3)n2)cc1,-14.4% (inactive),
Cc1ccccc1N1C(=O)c2cccc3c(N(C)CCO)ccc(c23)C1=O,,20.6 µM (active)
CC12CC3CC(C)(C1)CC(C(=O)NC(=S)N1CCOCC1)(C3)C2,-2.7% (inactive),
COc1ccccc1C(=O)NC(=S)Nc1ccc(NC(=O)c2ccco2)cc1,0.442% (inactive),
Cc1ccc(-c2nc3ncccc3o2)cc1NC(=O)c1ccc([N+](=O)[O-])o1,0.107% [at 46.1 µM] (inactive),
COCCN1C(=O)/C(=C/c2ccc(N3CCCC3)cc2C)SC1=S,,2.59 µM (active)
FC(F)(Cl)c1nnc2ccc(Cl)nn12,-7.87% (inactive),
CC[n+]1c(/C=C/N(C)c2ccccc2)oc2ccc(F)cc21,,17.7 µM (active)
C[C@H]1CN([C@@H](C)CO)C(=O)Cc2cc(NC(=O)CCC(F)(F)F)ccc2O[C@H]1CN(C)S(=O)(=O)c1ccc(F)cc1,-5.1% (inactive),
CCCCN1C(=O)/C(=C/C=C2/CC(C)(C)CN2C)SC1=S,-28.2% (inactive),
Cc1cccc(NC(=O)/C(C#N)=C/c2cn(CC(=O)NCc3ccco3)c3ccccc23)c1C,-14.4% (inactive),
Cc1cc(C)c(S(=O)(=O)N2CCCCC2CCNC(=O)C(=O)NCc2ccco2)c(C)c1 (stereo not drawn),-17.1% (inactive),

Structure (SMILES),"activity, negative = fluorescence increase",Potency
Cc1ccc2c(c1)Oc1ccc(NC(=O)CCl)cc1C(=O)N2,1.67% (inactive),
Cc1ccc(/C=C2/NC(=O)N(Cc3ccccc3)C2=O)s1,,23.1 µM (active)
CCCNC(=O)c1ccccc1NC(=O)c1ccc2c(c1)NC(=O)C(C)S2 (stereo not drawn),-10.8% (inactive),
COc1cc(C2C(C#N)=C(N)Oc3cc(O)ccc32)cc2c1OCO2 (stereo not drawn),3.33% (inactive),
CC(C)C1C(=O)N(Cc2cn(CCC3OCCCO3)nn2)CCS(=O)(=O)N1Cc1ccc(-c2cccc(CO)c2)cc1 (stereo not drawn),-11.4% (inactive),
O=C(NC1CC1)c1cccc2c1C(=O)c1ccc(N3CCC(Cc4ccccc4)CC3)cc1S2(=O)=O,,23.1 µM (active)
COc1ccc(C(=O)Nc2cc(C(C)=O)c(/C=C/N(C)C)oc2=O)cc1,,15.8 µM (active)
O=[N+]([O-])c1ccc(/C=C/C2=NN(c3ccccc3)C(c3ccco3)C2)o1 (stereo not drawn),,3.66 µM (active)
Cc1cccc(N2CCN(C(=O)c3ccncc3)CC2)c1C,-12% (inactive),
CCCCCCc1cc2cc(-c3nnc(-c4ccccc4OC)o3)c(=O)oc2cc1O,,3.53 µM (active)
Cc1ccc(-c2cn3nc(-c4ccccc4)c(-c4ccccc4)nc3n2)cc1,,20.6 µM (active)
O=C(CN1c2cccc3cccc(c23)S1(=O)=O)Nc1ccc(S(=O)(=O)N2CCOCC2)cc1,-4.13% [at 46.1 µM] (inactive),
N#CC1=C2SCC(O)(c3ccccc3)N2C(=O)CC1c1ccccc1 (stereo not drawn),-17.3% (inactive),
COc1ccc(/C=c2\s/c(=C/C(=O)c3ccc(C)cc3)[nH]c2=O)c(OC)c1,,20.6 µM (active)
CN(C)c1ccc(/C=C(/C#N)C(=O)NCc2ccccc2)o1,,14.6 µM (active)
COc1ccc(/C=N/NC(=O)c2cc3c(OC)ccc(OC)c3[nH]2)cc1O,-7.72% (inactive),
CC(C)n1c(O)c(N=Nc2ccc(Cl)nn2)c2ccccc21,,16.4 µM (active)
O=C(N/N=C/c1ccc([N+](=O)[O-])o1)c1cn2ccc3ccccc3c2n1,-24.5% (inactive),
CCCOc1ccccc1C1CC(=O)Nc2cc3c(cc21)OCO3 (stereo not drawn),2.79% (inactive),
CN(C)c1ccc(/C=C/c2ccncc2)cc1,,20.6 µM (active)
COc1ccc(-c2cc(-c3cccs3)nc3sc(C#N)c(N)c23)cc1,,16.4 µM (active)
COc1cc(/C=C2/SC(=S)N(Cc3ccccc3)C2=O)cc(OC)c1O,-23.4% (inactive),
CSc1cccc(NC(=O)c2cc3c(COC(C)=O)cnc(C)c3oc2=O)c1,-0.348% [at 46.1 µM] (inactive),
Cc1sc(-c2cc3c([nH]c2=O)CC(c2ccccc2)CC3=O)nc1-c1ccc(Cl)cc1 (stereo not drawn),,20.6 µM (active)
CC(C)(C)NCC(=Cc1ccccc1)C(=O)c1ccccc1,3.08% (inactive),

Structure (SMILES),"activity, negative = fluorescence increase",Potency
CC(=Nc1ccccc1)C1=C(O)C(Cc2ccccc2)NC1=O (stereo not drawn),-18.4% (inactive),
CCC(C)[C@H](NC(=O)N1CC(=O)Nc2ccccc21)C(=O)Nc1ccccc1C (stereo partly drawn),2.3% (inactive),
CSc1nc2ccccc2cc1/C=C(\C#N)c1ccccc1,-8.54% (inactive),
CCCn1c(CN2CCN(C(=O)OCC)CC2)nc2cc(NC(=O)C(C)C)ccc21,0.103% (inactive),
Cc1c(N=C2N=C(NC(=O)c3cccs3)c3ccccc32)c(=O)n(-c2ccccc2)n1C,,14 µM (active)
CCN1CCN(c2c(/C=C3\SC(=S)N(Cc4ccco4)C3=O)c(C)c(C#N)c(=O)n2C)CC1,,18.4 µM (active)
N#Cc1cccc(NC(=O)CSc2ccc3c4c(cccc24)C(=O)c2ccccc2-3)c1,,6.51 µM (active)
c1ccc2c(c1)nc(N1CCOCC1)c1nnnn12,4.21% [at 46.1 µM] (inactive),
COC(=O)C1=C(C)NC2=C(C(=O)CC(c3cccs3)C2)C1c1ccsc1 (stereo not drawn),0.506% (inactive),
CCOc1cc(C(=O)NN=C2CCCC2)cc(OCC)c1OCC,-3.08% (inactive),
CCCOc1ccc(N)cc1N,-3.69% [at 46.1 µM] (inactive),
CCCCNc1c(-c2ccc(SC3CCCCC3)cc2)nc2cnccn12,,2.8 µM (active)
Cc1coc(NC(=O)CSc2nc(-c3ccncc3)cc(C(F)(F)F)c2C#N)n1,,14.6 µM (active)
CCCSc1nnc(N2C(=O)C(O)=C(C(=O)c3ccco3)C2c2ccccc2F)s1 (stereo not drawn),-1.17% [at 46.1 µM] (inactive),
C/C(=N\NC(=S)NC(C)C)c1ccc(C(C)(C)C)cc1,-8.17% [at 46.1 µM] (inactive),
CCOc1ccc(-c2cc(C(F)(F)F)c(C#N)c(SCC(=O)Nc3ccccc3)n2)cc1,,18.4 µM (active)
Fc1ccc(COc2ccc3ccccc3c2CNc2nn[nH]n2)cc1,-6.32% (inactive),
Cc1ccccc1NC(=O)CSC1=C(C#N)C(c2ccsc2)CC(=O)N1 (stereo not drawn),-3.24% (inactive),
C=C1C(=O)O[C@H]2C1CC[C@@](C)(O)C13C=CC(C)(C21)C1(C3)C(=O)O[C@@H]2C3C(C)=CCC3[C@](C)(O)C[C@H](OC(C)=O)C21 (stereo partly drawn),-9.27% (inactive),
Cc1ccc2nc(/C(C#N)=C/c3ccc(-c4cccc(Cl)c4)o3)[nH]c2c1,,6.51 µM (active)
CCOc1ccc(Br)cc1C1C(C(=O)OC)=C(N)Oc2cc(N(C)C)ccc21 (stereo not drawn),-9.94% (inactive),
O=C(/C=C/c1ccncc1)c1cc(Cl)ccc1O,-5.76% [at 46.1 µM] (inactive),
CN(C)c1ccc(/C=C/c2ccnc3ccc(N)cc23)cc1,,18.4 µM (active)
